Reference: ChEMBL document CHEMBL3988442, “University of Dundee, Small-Polar-MMV Screening Library” (2021)
About 420 (0.61%) of roughly 69,000 compounds showed an effect of 50% or more. Shown is part of a subset that was picked to be rich in strong results.

These compounds were tested against T1, Histidine--tRNA ligase (Leishmania infantum) (UniProt A4I591) (assay: Leishmania infantum Histidine tRNA synthetase (LdHisRS)). Conditions: 30 µM.
T1 sequence (whole entry): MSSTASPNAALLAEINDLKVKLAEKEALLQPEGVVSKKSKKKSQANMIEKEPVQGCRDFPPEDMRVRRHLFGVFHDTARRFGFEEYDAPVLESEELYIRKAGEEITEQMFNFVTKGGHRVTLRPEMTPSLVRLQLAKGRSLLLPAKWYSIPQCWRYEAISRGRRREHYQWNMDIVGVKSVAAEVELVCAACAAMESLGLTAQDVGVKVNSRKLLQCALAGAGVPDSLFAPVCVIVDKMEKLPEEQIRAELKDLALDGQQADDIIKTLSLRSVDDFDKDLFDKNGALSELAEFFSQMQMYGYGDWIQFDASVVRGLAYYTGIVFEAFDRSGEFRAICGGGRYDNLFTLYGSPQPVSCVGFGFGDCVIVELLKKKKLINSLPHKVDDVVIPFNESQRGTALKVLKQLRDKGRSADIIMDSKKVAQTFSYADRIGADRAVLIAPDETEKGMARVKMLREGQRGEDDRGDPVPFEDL
Assay type: functional
Parameters: scale not given: in the data most compounds retested in dose-response had high values

| SMILES | Percent Effect [%] |
| --- | --- |
| Cc1cnc(C(=O)N2CCC(COCc3ccccc3)C2)cn1 (stereo unspecified) | 2.67 |
| NC(=O)c1ccc(N2CCCCC2)c(NC(=O)c2cc(Br)ccc2F)c1 | 36.8 |
| Cc1noc(CNc2c(N3CCCC3)cccc2N2CCCC2)n1 | 6.67 |
| Cc1noc(CN2C[C@H]3CC[C@@H]2CN(C2Cc4ccccc4C2)C3)n1 | 20.4 |
| Cc1ccc(CN2CC[C@H]3[C@H]2CCN3S(C)(=O)=O)s1 | 20 |
| CCN1CC[C@@]2(C(=O)N(C)C)CCN(C(=O)NC(C)C)CC[C@@H]12 | 15.5 |
| Cn1cccc1C(=O)N1CC[C@H]2[C@@H]1CCC(=O)N2CC1CC1 | 21.1 |
| FC(F)(F)c1ccc(-c2cc(NC3CCNCC3)nc3[nH]ccc23)nc1 | 63.9 |
| CCOC1CCN(C(=O)NCc2ccc(CN3CCOCC3)cc2)CC1 | 13.5 |
| c1ccc2c(c1)CCN(c1nc(-c3ccncc3)nc3c1CCNC3)C2 | 101 |
| CCCn1cc(NC(=O)c2cccnc2O)ccc1=O | 17.1 |
| COc1cnc(N2CC(N3CCOCC3)C2)nc1-c1ccnn1C | 92.2 |
| Cc1ccc(NC2CCN(C(=O)c3c(C)noc3C)CC2)nn1 | 28 |
| CN(C)C(=O)CO[C@H]1CN(Cc2ccc3c(c2)OCO3)[C@@H]2COC[C@H]12 | 13.2 |
| O=C1O[C@@H]2CN(Cc3cc4ccccc4s3)C[C@@H]2N1Cc1ccccn1 | 2.67 |
| O=C1CC[C@]2(CC[C@@H](NCc3ccsc3)CC2)N1Cc1ccccc1 | 25 |
| COc1ccc(NC(=O)Cn2nc(C)c(C(C)=O)c2C)cc1 | 52.2 |
| Fc1ccc(N2CCC3(CC2)CC(OCc2cccnc2)CO3)cc1 (stereo unspecified) | 56.1 |
| Cn1cc(Br)cc(NC(=O)CC(C)(C)C)c1=O | 95 |
| CCC(C)C(=O)Nc1ccc2oc(=O)n(CCN(C)C)c2c1 (stereo unspecified) | 27.7 |
| Cc1ccc(S(=O)(=O)N[C@H](CO)C(C)C)cc1N(C)C | 53 |
| COCC(=O)NC[C@@]1(COc2cnccn2)C[C@@H](O)[C@@H](O)C1 | 10.8 |
| Cc1nc[nH]c1CNC1CC(=O)N(CCc2cccc(Cl)c2)C1 (stereo unspecified) | 7.45 |
| O=C(N[C@@H]1CN(c2ncccn2)C[C@@H]2CCCO[C@@H]21)c1ccnnc1 | 22.9 |

| SMILES | Percent Effect [%] |
| --- | --- |
| Cn1cccc1C(=O)NC[C@]12COC[C@H]1CN(Cc1nccs1)C2 | 12.8 |
| CNC(=O)N1CCC2(CC1)CC[C@@]1(C(=O)NC)CN(S(C)(=O)=O)C[C@@H]21 | 9.72 |
| CC(=O)N1CCN(c2ccccc2CNc2cncc(C)c2)CC1 | 11 |
| O=C(NC[C@H]1CCCC[C@H]1O)c1ccc2nc(-c3ccco3)[nH]c2c1 | 63.4 |
| CCOc1ccc2[nH]c(=O)c(CN3CCCC3c3ccccn3)cc2c1 (stereo unspecified) | 53 |
| Cc1nc([C@@H]2C[C@H]3CN(Cc4scnc4C)C[C@H]3O2)no1 | 17.1 |
| CCCc1ccc(CN2CCN(C(=O)NCC)[C@H]3CS(=O)(=O)C[C@H]32)o1 | 13.2 |
| CCN1CCO[C@@H]2CN(C(=O)c3ccc4[nH]ccc4c3)CC[C@@H]2C1 | 26 |
| Cc1cc(CN2CCc3nn(C(C)C)c(=O)cc3C2)no1 | 26.9 |
| CC(C)Oc1ncccc1CNC(=O)N1CCC1c1ccccc1 (stereo unspecified) | 16.8 |
| CC(C)N1c2sc(-c3ccsc3)nc2CC1C(=O)NC1CC1 (stereo unspecified) | 30 |
| Cn1cc(NS(=O)(=O)c2ccc(F)c(F)c2)ccc1=O | 47.3 |
| COc1cncc(-n2nc(C)c(CC(C)=O)c2C)c1 | 34.2 |
| O=c1[nH]nc(CNc2cncc(Br)c2)[nH]1 | 11.1 |
| Cc1cnc(C(=O)N2C[C@H]3CC[C@@H]2CN(c2cnccn2)C3)cn1 | 18.6 |
| Cc1noc(C(C)Nc2ccc3c(c2)CCC3)n1 (stereo unspecified) | 9.38 |
| Cc1nccc(-c2cccc(NCC(=O)N3CCCCCCC3)c2)n1 | -19.7 |
| NC(=O)C1=NC2=NS(=O)(=O)c3ccccc3N2N1Cc1ccc(Cl)cc1 | 58.1 |
| Cc1c(-c2cnn(C)c2)nc(N)c(C#N)c1-c1ccc(CO)o1 | 19.7 |
| CNC(=O)CN1CC[C@H]2CN(C(=O)c3ccc(C)cc3)C[C@H]2C1 | 9.72 |
| CC(=O)NCC1CCN(c2cc(C)nc(-c3ccncc3)n2)CC1 | 59.8 |
| Cc1noc(C(C)Nc2ccc3oc(C)nc3c2)n1 (stereo unspecified) | 106 |
| Fc1cccc(CN2CCC(c3cc4ncccc4cn3)CC2)c1F | 29.6 |
| O=C(c1cc(=O)n(-c2ccccc2)[nH]1)N1CCCC(c2ccn[nH]2)C1 (stereo unspecified) | 59 |

| SMILES | Percent Effect [%] |
| --- | --- |
| O=C(NCC1CC1)[C@H]1C[C@@H]2CN(S(=O)(=O)Cc3ccccc3)C[C@H]1O2 | -0.73 |
| CCOc1c(Cl)cc(Cl)cc1CNCCCn1ccnc1 | 58.3 |
| O=C(Nc1ccc2c(ccn2CCN2CCOCC2)c1)c1ccncc1 | 25.7 |
| Cc1ccc(OCc2occc2C(=O)N2C[C@@H]3[C@@H](CN(C)C)[C@@H]3C2)cc1 | 15.9 |
| O=C(NCc1cccs1)[C@]12COC[C@H]1CN(c1ncccn1)C2 | 5.26 |
| C[C@]12CCCCN(C(=O)c3ccccn3)[C@H]1CCCC(=O)N2 | 7.37 |
| CC(=O)N1[C@H](CN(C)C)C[C@@H]2CN(C(=O)c3ccsc3)CC[C@@H]21 | 15.4 |
| COc1ccc(C2CC(=O)Nc3c2cnn3C)cc1 (stereo unspecified) | 1.91 |
| COc1ccc(NC(C)=O)c(N2CCN(C(C)=O)CC2)n1 | 17.3 |
| CC(C)(C)c1cc(NC(=O)CN2CCc3cncnc3C2)on1 | 19.6 |
| CC1CCN(C(=O)[C@H]2C[C@@H]3CCN(CC4CCOCC4)C[C@@H]3O2)CC1 | 12 |
| Cc1cc(CNc2ccc3nc(C)sc3c2)no1 | 58.6 |
| c1ccc(-c2noc(CNC3CCCN(c4cccnn4)C3)n2)nc1 (stereo unspecified) | 67.7 |
| Cc1ccc(N2CC[C@@H]3[C@@H]2CCN3C(=O)c2cscn2)nn1 | 7.89 |
| COc1cc(N2C[C@H]3CN(C(=O)c4cnccn4)C[C@H]3C2)ncn1 | 5.26 |
| CN(C)C(=O)CCCn1ccc(NC(=O)NCc2cccc(F)c2)n1 | 2.08 |
| CO[C@@H]1CN(S(=O)(=O)c2cn(C)cn2)[C@@H]2CCCO[C@@H]21 | 17.2 |
| CC(C(=O)N1CCc2ccccc2C1)N(C)Cc1cscn1 (stereo unspecified) | 3.9 |
| CCC1=N[C@@]2(CC[C@@H]3CN(Cc4ccc(Cl)cc4)C[C@@H]32)C(=O)N1 | 3.01 |
| CC(=O)N1[C@H](CN(C)C)C[C@@H]2CN(c3ncc(F)cn3)CC[C@@H]21 | 14.5 |
| Cn1ccc2c(-c3cc(N4CCCCC4)ncn3)ccnc21 | 54.8 |
| Cc1ccccc1NC1CCN(C(=O)CCc2ccco2)CC1 | 12.5 |
| Cc1cccc(CN2C(=O)CC[C@@H]3[C@H]2CCN3Cc2ccc(F)cc2)n1 | 20.6 |
| Cc1ccc(-c2nc(CC(=O)N3CCN(c4cnccn4)CC3)cs2)o1 | 28.7 |

| SMILES | Percent Effect [%] |
| --- | --- |
| CCCS(=O)(=O)C(C)C(=O)Nc1ccc2oc(C3CC3)nc2c1 (stereo unspecified) | 26.8 |
| CNC(=O)CN1CCC(CN(C)Cc2ccc(C)cc2C)CC1 | 2.04 |
| Cn1cc(C(=O)N2CCCC2c2ccc3c(c2)OCO3)ccc1=O (stereo unspecified) | 12.1 |
| CN1CCN(c2ccccc2NC(=O)NCCc2ccc(O)cc2)CC1 | 21.5 |
| CCCOCC1CCN(C(=O)Cn2ncc(N3CCCC3)cc2=O)C1 (stereo unspecified) | -3.8 |
| CC1Cc2cc(-c3cncn3CC(=O)NC(C)(C)C)ccc2N1C (stereo unspecified) | 31 |
| CC(C)NC(=O)N1CC[C@H]2N(C)CC[C@@]2(C(=O)Nc2cccnc2)CC1 | 9.91 |
| CCn1nc2c(cc1=O)CN(CC1CCCCO1)CC2 (stereo unspecified) | 0 |
| Cc1cc(-c2cnc(C)nc2CN(C)C(=O)c2ccccn2)on1 | 2.07 |
| CC(C)NC(=O)C1Cc2nc(-c3ccsc3)sc2N1CC1CC1 (stereo unspecified) | 51.4 |
| CC(C(=O)NCc1ccc(N2CCNC(=O)C2)cc1)c1cccs1 (stereo unspecified) | 20.9 |
| COc1ccc(F)c(CN2CC(=O)N(c3ccccc3C)CC2C)c1 (stereo unspecified) | 31.3 |
| Cc1noc(C(C)Nc2ccc3oc(=O)[nH]c3c2)n1 (stereo unspecified) | 16.4 |
| COc1ccc(NC(=O)Cn2nc(C)c(C)cc2=O)cc1 | -0.8 |
| Cc1nc(-c2ccco2)ccc1C(=O)N1CCn2c(C)nnc2C1 | 25.4 |
| CS(=O)(=O)c1ccc(CN2C[C@H]3CC[C@@H]2CN(c2ncccn2)C3)cc1 | 15 |
| O=C(N1CCOCC1)[C@@]12CCO[C@@H]1CCN(CC1CCCCC1)C2 | -3.88 |
| O=C1C[C@H]2[C@@H](CCN2C(=O)c2ccc[nH]2)N1CCN1CCCC1 | 8.06 |
| Cn1nc2c(cc1=O)CN(Cc1nc(C3CC3)no1)CC2 | 102 |
| COc1cc(N2C[C@@H]3COC[C@]3(COCc3ccccn3)C2)ncn1 | 13.8 |
| Cc1noc([C@H]2C[C@H]3OCC[C@H]3N(S(C)(=O)=O)C2)n1 | -20.2 |
| Cc1nc(CN2C(=O)CC[C@@H]3[C@H]2CCN3C(=O)C2CCCO2)cs1 (stereo partly specified) | 15.4 |
| COc1ccc(C(NCc2ccc(C#N)cc2)C2CC2)cc1 (stereo unspecified) | 29.1 |
| CN(CCO)Cc1nnc(C2CCN(C[C@H]3[C@@H]4CNC[C@@H]43)CC2)n1C | 9.38 |

| SMILES | Percent Effect [%] |
| --- | --- |
| Cc1cccnc1NC(=O)C1CSc2ncc(C)c(=O)n2C1 (stereo unspecified) | 20.5 |
| CN1[C@@H](C(=O)NCC2CC2)C[C@@H]2CN(Cc3ccsc3)C[C@@H]21 | 11.9 |
| Cc1ccc(-c2ncc(C(=O)N3CCCN4CCC[C@H]4C3)c(O)n2)cc1 | 11 |
| COC1CCN(C(=O)Cn2cccc(C(F)(F)F)c2=O)C1 (stereo unspecified) | 18.8 |
| COC[C@@]12CCC[C@@H]1CN(C(=O)COC1CCCC1)C2 | 0 |
| Cc1csc(N2CCN(C(=O)c3ccc(C)s3)CC2)n1 | 11.4 |
| O=C(O)CN1CCC(F)(F)C2(CCN(c3ccccc3)C2)C1 (stereo unspecified) | 53.9 |
| O=C(CN1C[C@H]2C[C@H](OCc3ccccc3)C[C@H]2C1)N1CCOCC1 | 15.7 |
| CCC1=N[C@@]2(CC[C@@H]3CN(Cc4ccccc4C)C[C@@H]32)C(=O)N1C | 10 |
| CN1CCCN(C(=O)c2nc3c(s2)CCCN3CC2CC2)CC1 | 48 |
| CCn1nc2c(cc1=O)CN(Cc1nc(-c3ccccn3)no1)CC2 | 85.1 |
| Cn1cc(C(=O)N[C@@H]2CN(Cc3cccnc3)[C@@H]3CCCO[C@@H]32)cn1 | 22.9 |
| COCCN(C)C(=O)c1nc2c(s1)CCCN2c1ncccn1 | 17.5 |
| COCCN1C[C@H]2CN(C(=O)c3ccno3)CCN2C1=O | 11.1 |
| CCn1ncc(-c2cc(C(F)(F)F)nc(N3CCC(N)CC3)n2)c1C | 15.1 |
| CCCN(C(=O)c1cnc(C)cn1)c1nc2c(s1)CCc1c-2cnn1C | 99 |
| COCC(=O)N1C[C@H]2CNC[C@@]2(C(=O)NCc2cc(C)n[nH]2)C1 | 1.43 |
| Cc1ccc(C(=O)N(C2CC2)C2CC(=O)NC2=O)cc1F (stereo unspecified) | 8.47 |
| Cc1cccc(C(=O)N2C[C@@H]3OCCN(CCN4CCCC4)[C@@H]3C2)n1 | 16 |
| CCN1C(=O)C(C#N)=C(C)/C(=C/C2=Cc3ccccc3OC2)C1=O | 86.8 |
